According to PubChem BioAssay (NCI):
The panel holds about 79,000 compounds, 15% with a hit somewhere; the sample as a whole holds those more often. Cut-off read from the data, not from the text of the source: active = growth inhibition above about 70%; inactive = the rest.

Tests used:
[1] = NCI Yeast Anticancer Drug Screen. Data for the rad50 strain (AID 155);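 note: 0% = growth of vehicle-only cultures of the same strain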; conditions: S. cerevisiae rad50 strain growth inhibition, active compounds read high; at 50.0 µM unless noted
In short: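 Readout: growth inhibition relative to vehicle-treated cultures. Compound exposure was carried out in a genetically defined yeast strain deficient in DNA damage repair.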

[2] = NCI Yeast Anticancer Drug Screen. Data for the mec2-1 strain (AID 157); conditions: S. cerevisiae mec2-1 strain, active compounds read high; at 50.0 µM unless noted
In short: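 Strain: mec2-1 (DNA repair/cell cycle alteration). Compound exposure, then growth measured; inhibition expressed relative to vehicle.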

[3] = NCI Yeast Anticancer Drug Screen. Data for the sgs1 mgt1 strain (AID 161);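 note: 0% = growth of cultures given vehicle only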; conditions: S. cerevisiae sgs1 mgt1 strain, active compounds read high; at 50.0 µM unless noted
In short: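 Read-out: growth inhibition vs vehicle controls. Cells: mutant yeast strain deficient in DNA damage repair.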

[4] = NCI Yeast Anticancer Drug Screen. Data for the cln2 rad14 strain (AID 165);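 note: 0% = growth equal to vehicle treated cultures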; conditions: S. cerevisiae cln2 rad14 strain, active compounds read high; at 50.0 µM unless noted
In short: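 Compounds are applied to the cln2 rad14 yeast strain, and growth is then compared with that of vehicle-treated cultures to give inhibition.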

[5] = NCI Yeast Anticancer Drug Screen. Data for the bub3 strain (AID 167); conditions: S. cerevisiae bub3 mutant strain, active compounds read high; at 50.0 µM unless noted
In short: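 Readout: yeast growth inhibition, expressed relative to vehicle-only wells. The test organism is a mutant strain from a panel with lesions in DNA repair or checkpoint genes.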

[6] = NCI Yeast Anticancer Drug Screen. Data for the mlh1 rad18 strain (AID 175); conditions: S. cerevisiae mlh1 rad18 strain growth inhibition, active compounds read high; at 50.0 µM unless noted
In short: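 Read-out is yeast growth inhibition, calculated against vehicle-only controls. The compound was applied to a strain engineered with DNA damage repair alterations.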

Measured: growth inhibition

CCOC(=O)C1Oc2ccc([N+](=O)[O-])cc2C1(C)O (stereo not given)
inactive: [1] -1.15% | [2] 0.75% | [3] -6.85% | [4] 22.6% | [5] 1.85% | [6] -4.45%

COc1ccc([N+](=O)[O-])cc1N(C)C
inactive: [1] 19.1% | [2] 17.4% | [3] 13.6% | [4] 9% | [5] -14.2% | [6] 4.55%

CC(=O)OC(C(=O)NNC(=O)OC(C)(C)C)c1ccccc1 (stereo not given)
inactive: [1] -35.6% | [2] -49.4% | [3] -38% | [4] -19.4% | [5] -13.4% | [6] -29.2%

O=C(O)CCC(=O)c1ccc(F)cc1
inactive: [1] -20.6% | [2] -13.7% | [3] -13.6% | [4] -0.95% | [5] -22.6% | [6] -7.65%

Cc1ccnc(NS(=O)(=O)c2ccc(N=[N+]=[N-])cc2)n1
inactive: [1] -3.2% | [2] -6% | [3] 1.9% | [4] -7.4% | [5] -17.6% | [6] -14%

O=C1CCC2OC3CCC(=O)N3CN12 (stereo not given)
inactive: [1] 9.8% | [2] 8% | [3] 6.55% | [4] -11.3% | [5] 4.95% | [6] -3.6%

CCOC(=O)CC(=O)CC(=O)OCC
inactive: [1] 36% | [2] 2.6% | [3] -6.95% | [4] 6.1% | [5] 23% | [6] 7%

COC1CCC(OS(C)(=O)=O)C(C)O1 (stereo not given)
inactive: [1] 16.8% | [2] -45.9% | [3] 4.6% | [4] -2.15% | [5] -38.7% | [6] 9.85%

Cc1ccc(S(=O)(=O)c2c3[nH]c4ccccc4nc3n3c2nc2ccccc23)cc1
inactive: [1] -14.2% | [2] -45.5% | [3] -19.2% | [4] -87.3% | [5] -26.8% | [6] -14.3%

CC(=O)Nc1nnn(C)n1
inactive: [1] -4.65% | [2] -5.55% | [3] 0.8% | [4] -39.5% | [5] 9.1% | [6] -3.45%

CC(C)OC(=O)CCC(N)C(=O)O (stereo not given)
inactive: [1] 2.95% | [2] 0.6% | [3] 1.85% | [4] -4.8% | [5] 2.55% | [6] 0.1%

COCCCCCCCCCCCC(=O)O
inactive: [1] -23.4% | [2] 1.3% | [3] -46.2% | [4] -0.15% | [5] -21.2% | [6] -63.7%

CC1C(c2ccccc2)OCCN1C(=S)Nc1ccccc1 (stereo not given)
inactive: [1] 34.9% | [2] 34.2% | [3] 45.6% | [4] -16.6% | [5] 35.2% | [6] 25.4%

COC(=O)NC(=O)c1cn(CCCOC(=O)CCCCCCCCC(=O)OCCCn2cc(C(=O)NC(=O)OC)c(=O)[nH]c2=O)c(=O)[nH]c1=O
inactive: [1] -13.5% | [2] -3.8% | [3] -7.45% | [4] 9.9% | [5] 13.3% | [6] -12.4%

O=C(C[n+]1cc(Br)cc2ccccc21)c1ccc(F)cc1
inactive: [1] 24.8% | [2] 19.9% | [3] 37.3% | [4] 39.4% | [5] 4.7% | [6] 30.2%

CCCCCCOc1ccccc1CO
inactive: [1] 14.7% | [2] 10.6% | [3] -1.5% | [4] 2% | [5] -8.15% | [6] 10.8%

CC(C)C(=O)OC1(CC2CCCCN2C)CCCCC1 (stereo not given)
inactive: [1] -3.2% | [2] 13.7% | [3] 3.95% | [4] -5.8% | [5] 5.3% | [6] 6.85%

COc1ccc(-c2sc(/N=C/c3ccc(N(C)CCC#N)cc3)c(C#N)c2C)cc1OC
inactive: [1] 4% | [2] -1.05% | [3] 28.1% | [4] 16.4% | [5] 18.3% | [6] 15.3%

CCNc1cccc(C)c1
inactive: [1] 28.9% | [2] -10.7% | [3] -16.2% | [4] -33.8% | [5] 12.8% | [6] 23.1%

O=C1CCC(=O)N1C(c1ccccc1)c1ccccc1
inactive: [1] -10.4% | [2] 6.95% | [3] 5.85% | [4] -30.9% | [5] 20.9% | [6] -6.2%
